# From PubChem BioAssay
# aSyn UTR act: Activators working through SNCA 5'UTR binding (MLPCN); alpha-synuclein 5'UTR reporter, activators screen; activity score, % (tested at 7.5 µM), hits read low; 300,000 tested, 7.1% active; AID 1814; in the data active = activity score below about -60%
# * marks the source's active call; other numbers are inactive results. Only a sample is shown.
SMILES,aSyn UTR act
COc1ccc(N/N=C(C)/C(=N/O)C(=O)Nc2ccccc2)cc1,-87*
CCOC(=O)c1sc(Nc2nc3c(F)cccc3s2)cc1C,-280*
CSc1ccc(CN(C)C(=O)c2cc3ccccc3o2)cc1,-67*
Cn1c(N)c(C(=O)Nc2cccc(Cl)c2)c(=O)n(C)c1=O,-76*
C#CCOCCOCCOCCNc1nc(N2CCN(C(=O)CCCCCCCCCCNC(=O)[C@H](CCCCN)n3cc(CCCC(=O)O)nn3)CC2)nc(N2CCN(C(=O)CCCCCCCCCCNC(=O)[C@H](CCCN=C(N)N)n3cc(C[C@@H](C)CC)nn3)CC2)n1,-132*
CCc1nc2cc3sc(CC)nc3cc2s1,-133*
COC(=O)N/N=C\C=C\c1ccc2c(c1)OCO2,-134*
Cc1ccccc1/C=N/NC(=O)c1sccc1C,-176*
O=c1oc(/C=C/c2ccccc2)nc2sc3c(c12)CCC3,-212*
O=C(Nc1nc(-c2ccccc2)cs1)C1CCCO1 (stereo not drawn),-66*
C=CCNC(=O)c1cc(-c2ccc(Br)cc2)on1,-101*
O=C(Nc1nc(NC(=O)c2ccco2)n(-c2ccccc2)n1)c1ccccc1,79
CCOC(=O)c1sc2nc3c(cc2c1N)C(=O)CC(C)(C)C3,-126*
CC(C)(C)c1ccc(C(=O)N/N=C/c2cccc(Cl)c2)cc1,-89*
COc1cccc(N=c2oc3ccccc3cc2-c2nc3ccccc3[nH]2)c1,-80*
CC(=O)c1ccc(N/N=C2/CCCNC2=O)cc1,-74*
O=C(Nc1ccc(N2CCCCCC2)cc1)c1ccccc1Cl,-252*
COc1cc(/C=N/NC(=O)Nc2ccccc2)ccc1OC(C)=O,-188*
COc1cccc(OCc2cc(C(=O)N3CCCC3c3ccccn3)no2)c1 (stereo not drawn),-84*
Clc1ccccc1-c1nnc2sc(-c3ccc4c(c3)OCO4)nn12,-91*
COc1cccc(NC(=O)C(=O)NCc2ccncc2)c1,-100*
O=C(C1CC1)N1CCN(c2nc3ccccc3s2)CC1,-84*
CN(C)c1ccc(N=Nc2ccccc2C(=O)OCC(=O)N(C)c2ccccc2)cc1,-83*
O=C(c1cc2ccccc2oc1=O)N1CCOCC1,-124*
COc1ccc(C2C(C(=O)Nc3cccc(C)n3)CCC(=O)N2c2ccc(OC)cc2)cc1 (stereo not drawn),73
SMILES,aSyn UTR act
O=c1cc(-c2ccccc2)[nH]c2nc3ccccc3n12,-89*
CC(=O)Oc1ccc(C(=O)Nc2nnc(C)s2)cc1,-63*
Cc1nc(-c2noc(-c3ccccc3Cl)n2)c(C(F)(F)F)o1,-142*
Cn1c(SCC(=O)Nc2ccccc2F)nnc1-c1cccs1,-78*
Cn1c(SCc2ccccc2)nnc1-c1c[nH]c2ccccc12,-107*
O=C(Nc1ccc(CN2CCOCC2)cc1)c1cc2ccccn2n1,72
COc1ccc(Nc2nc(N)nc(CSC(=S)N3CCOCC3)n2)cc1,-87*
CCN(CC)S(=O)(=O)c1cccc(C(=O)N/N=C(\C)c2ccc(O)cc2O)c1,111
CCCCCCc1ccc(N2C[C@H](C)[C@@H](CC(=O)NCc3ccccc3)C2=O)cc1,-82*
NC(=O)[C@@H]1CCCN1C(=O)c1ccc2oc(CCc3ccccc3)nc2c1,-63*
COC(=O)c1ccccc1NC(=O)c1ccc2c(c1)CC(C)O2 (stereo not drawn),-65*
N#Cc1c(N)nc2c(c1N)CC(COc1ccccc1)O2 (stereo not drawn),-130*
CN(c1ccc(O)cc1)c1nc(-c2cccs2)cs1,-238*
Oc1[nH]c2ccccc2c1C=Nc1ccccc1,-130*
O=C(NCCN1CCOCC1)c1noc2c1CCc1ccccc1-2,-104*
O=C(/C=C/c1ccc(OC2CSC2)cc1)c1ccccc1,-153*
CCOC(=O)c1nn(-c2ccc(Cl)cc2)cc1O,-124*
CCOC(=O)c1ccc(NC(=O)c2n[nH]c(=O)c3ccccc23)cc1,-90*
Cc1nc2ccccc2n1-c1nc(-c2ccco2)cc(C(F)(F)F)n1,90
Oc1c(Br)cc(Br)cc1C=Nc1ccc2c(c1)OCO2,-66*
O=C(NNC1=C(C(=O)C(F)(F)F)CCC1)c1cccc(O)c1,-153*
O=C(Nc1ccc2oc(-c3ccccc3Cl)nc2c1)c1ncn[nH]1,-153*
COC(=O)c1ccc(N)c(N=CC2=C(O)CC(C)(C)CC2=O)c1,-172*
NC(=O)c1ccc(CSc2nc3ccccc3s2)cc1,-101*
CC(=O)Nc1ccc2oc(-c3cc(F)c(F)cc3Cl)nc2c1,61
SMILES,aSyn UTR act
COc1ccc(-c2ccc(-c3nnn(CC(C)=O)n3)cc2)cc1,-189*
O=C(Cn1ncc(N2CCOCC2)c(Cl)c1=O)c1ccc(Cl)cc1,-105*
NC(=O)c1c(NC(=O)c2cccnc2)sc2c1CCCC2,-221*
CC1CCc2sc(C(=O)Nc3ccc(C(N)=O)cc3)cc2C1 (stereo not drawn),-119*
CCN(CC)C(=O)CSc1ncnc2sc(-c3ccccc3)cc12,-168*
CSc1ccccc1NC(=O)COc1ccccc1C,-107*
COC(=O)CN(C)C(=O)c1ccc2nc(Cc3cccc(Cl)c3)oc2c1,-109*
Clc1ccccc1-c1nnc(-c2cccs2)o1,-215*
O=C(Nc1ccccn1)C1COc2ccccc2O1 (stereo not drawn),-177*
Cc1c(Br)c(C(=O)N2CCc3ccccc32)nn1C,-127*
CCOCCn1c(COc2ccc(C)cc2)nc2ccccc21,-118*
CCn1c(=O)c2cc(C(=O)NC(C)C)sc2c2ccccc21,-79*
COc1ccc(NS(=O)(=O)c2cc(C)ccc2C)cc1,-67*
NC(=O)C1CC(=O)N(c2ccc(OCc3ccc([N+](=O)[O-])cc3)cc2)C1 (stereo not drawn),-128*
CCCc1nc2c(sc3nc4c(cc32)COC(C)(C)C4)c(=O)n1Cc1ccco1,-65*
Cc1ccc(-n2c(C)c(C)c3c(NCCCO)ncnc32)cc1,-165*
COc1cc(N/N=C(\C)c2ccc(N)cc2)nc(-c2ccccc2)n1,-62*
O=C(Nc1ccc(Cl)cc1)c1ccc(-c2ccccn2)s1,-170*
Brc1ccc(-c2csc(NC3=NCCCCC3)n2)cc1,-138*
N#C/C(=C\C1CC=CCC1)c1nc2ccccc2[nH]1 (stereo not drawn),-66*
Cn1ncc(Cl)c1C(=O)Nc1nc2ccc(Cl)cc2s1,-198*
COc1ccc(CNc2ccc(Br)cc2)cc1,-112*
COc1cc(OC)cc(-c2nc3cc(C)ccc3o2)c1,-216*
CC(=O)Nc1cccc(NC(=S)Nc2cccc3ccccc23)c1,-116*
Cc1ccc(/C=C/C(=O)Nc2cccc3cccnc23)o1,-132*
SMILES,aSyn UTR act
Cc1ccc(CNC(=O)NC2CCCCC2)cc1,-92*
CCOc1ccc(-c2ccc(SCC(=O)NCC3CCCO3)nn2)cc1 (stereo not drawn),-67*
CC(=O)c1sc(NC(=O)c2cc(=O)c3ccccc3o2)nc1C,-81*
Nc1ccccc1C(=O)Nc1ccc(Cl)cc1Cl,-120*
O=C(CN1CCCCC1)Nc1scc2c1c(=O)oc1ccccc12,-134*
COc1cccc(C(=O)Oc2c(CN3CCOCC3)cc(Cl)c3cccnc23)c1,89
CCN(CC)c1ccc(-n2cc3c(=O)n(C)c(=O)n(C)c3c2)cc1,-118*
O=C(/C=C/c1ccc(Br)cc1)c1ccc(NC2=NCCCS2)cc1,-99*
Cc1ccc(C(=O)C[n+]2ccc(Cc3ccccc3)cc2)cc1,61
CCC(=O)c1ccc(OCc2ccccc2)c(OC)c1,-85*
Cc1cc(-c2nnc(CSc3nnc(NC(=O)c4ccc(C(C)(C)C)cc4)s3)o2)ccc1[N+](=O)[O-],-110*
Cc1cccc(-c2noc(CN(C)C(=O)c3ccco3)n2)c1,-65*
CCCCc1ccc(-c2nc(N)n[nH]2)cc1,-100*
